IDE exosite FP: exo-site inhibitors of human IDE, primary screen, biochemical, fluorescence anisotropy, probe displacement; Insulin-degrading enzyme (Homo sapiens), P14735; purified IDE, FL-6b probe fluorescence polarization; hits give low values; z-score at 20 µM; 17,000 tested, 6.3% active;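 active = z-score of -3 or lower, meaning strong loss of probe binding signal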;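 note: His-tagged human IDE residues 42-1019 made in E. coli with 30 nM FL-6b probe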
Target sequence (P14735 42-1019 limits assumed): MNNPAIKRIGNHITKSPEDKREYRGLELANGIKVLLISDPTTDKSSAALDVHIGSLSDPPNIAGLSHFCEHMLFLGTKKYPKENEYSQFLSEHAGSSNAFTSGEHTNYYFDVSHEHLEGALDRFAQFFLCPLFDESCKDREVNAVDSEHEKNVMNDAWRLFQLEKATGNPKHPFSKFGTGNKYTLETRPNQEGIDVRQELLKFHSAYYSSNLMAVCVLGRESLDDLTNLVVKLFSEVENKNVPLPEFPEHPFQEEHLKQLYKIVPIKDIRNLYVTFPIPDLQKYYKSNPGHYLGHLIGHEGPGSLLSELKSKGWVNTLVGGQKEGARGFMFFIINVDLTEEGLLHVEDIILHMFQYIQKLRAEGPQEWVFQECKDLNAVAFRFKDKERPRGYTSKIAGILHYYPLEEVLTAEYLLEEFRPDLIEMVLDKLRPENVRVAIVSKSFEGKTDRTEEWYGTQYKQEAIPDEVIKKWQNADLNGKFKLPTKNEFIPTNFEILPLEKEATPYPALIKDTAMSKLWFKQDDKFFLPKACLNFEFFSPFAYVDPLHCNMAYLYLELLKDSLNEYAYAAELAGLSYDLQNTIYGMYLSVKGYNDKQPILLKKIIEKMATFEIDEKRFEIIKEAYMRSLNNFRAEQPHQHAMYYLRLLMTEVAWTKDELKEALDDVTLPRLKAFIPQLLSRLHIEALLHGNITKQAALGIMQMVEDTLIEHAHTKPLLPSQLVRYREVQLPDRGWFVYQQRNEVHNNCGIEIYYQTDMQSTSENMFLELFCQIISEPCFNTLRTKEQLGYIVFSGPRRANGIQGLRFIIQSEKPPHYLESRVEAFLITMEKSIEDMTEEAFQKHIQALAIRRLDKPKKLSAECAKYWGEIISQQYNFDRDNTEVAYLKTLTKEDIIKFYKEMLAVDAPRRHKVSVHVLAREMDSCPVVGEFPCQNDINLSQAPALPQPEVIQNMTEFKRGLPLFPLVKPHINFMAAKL
Starred values were filed as active, the others as inactive. The sample as a whole holds a higher share of hits than the screen did.

SMILES	IDE exosite FP
CCCNC(=O)N1CC(=O)N2[C@@H](CO)[C@@H](c3ccc(C#Cc4ccccc4)cc3)[C@@H]2C1	-1.1
Cc1ccc(-c2ccc([C@@H]3[C@@H](CO)N4C(=O)CN(C(=O)CN5CCOCC5)C[C@@H]34)cc2)cc1	-1.4
CCc1cnc(N2[C@H](CO)[C@@H](c3ccc(C4=CCCCC4)cc3)[C@@H]2C#N)s1	-1.3
O=C(NC1CCCC1)N1CC(=O)N2[C@H](C1)[C@@H](c1ccc(/C=C/c3ccccc3)cc1)[C@@H]2CO	0.84
O=C(C1CCC1)N1CC(=O)N2[C@H](CO)[C@@H](c3ccc(Br)cc3)[C@H]2C1	-0.54
N#C[C@@H]1[C@H](c2ccccc2)[C@H](CO)N1C(=O)Cc1ccccc1	0.48
C/C=C/c1ccc([C@@H]2[C@H](CO)N(C(=O)c3ccccn3)C23CN(CCC(F)(F)F)C3)cc1	0.96
C(=C\c1ccc(C2[C@H]3CNC[C@@H]2N3Cc2nccs2)cc1)/c1ccccc1 (some centres not stated)	-0.97
CCC(=O)N1CCCCN2[C@@H](CO)[C@@H](c3ccc(-c4cccnc4)cc3)[C@@H]2C1	0.016
COCC(=O)N1[C@@H](C#N)[C@@H](c2ccccc2)[C@@H]1CO	1.6
Cc1cccc(-c2ccc([C@H]3[C@@H](CO)N4CCCCN(Cc5cccnc5)C[C@H]34)cc2)c1	-6.8*
O=C(c1ccncc1)N1CCCCN2[C@H](CO)[C@H](c3ccc(-c4ccccc4)cc3)[C@@H]2C1	2.5
COc1ccccc1C#Cc1ccc([C@@H]2[C@@H](CO)N3CCCCN(C(=O)C4CCC4)C[C@@H]23)cc1	-9*
COCC#Cc1ccc([C@H]2[C@H](CO)N3C(=O)CN(C(=O)c4cccnc4)C[C@@H]23)cc1	5.4
N#C[C@@H]1[C@@H](c2ccccc2-c2ccccc2)[C@@H](CO)N1C(=O)NC1CCCC1	1
CN1CCCCN2[C@H](CO)[C@H](c3ccc(C#Cc4ccccc4F)cc3)[C@H]2C1	-4.5*
COc1ccc(C#Cc2ccc([C@@H]3[C@H](CO)N4C(=O)CN(C(=O)c5ccccc5)C[C@@H]34)cc2)cc1	0.7
O=C(NC1CCCCC1)N1CC(=O)N2[C@@H](CO)[C@H](c3ccc(/C=C/c4ccccc4)cc3)[C@@H]2C1	-7.4*
Cc1ccc(-c2ccc(C3[C@H]4CNC[C@@H]3N4S(=O)(=O)c3ccccc3)cc2)cc1 (some centres not stated)	5
COC(=O)c1ccc(CN2CC(=O)N3[C@H](C2)[C@H](c2ccc(-c4ccccc4F)cc2)[C@@H]3CO)cc1	2.3
O=C(c1cccnc1)N1C[C@@H]2N[C@H](C1)C2c1ccc(-c2ccccc2)cc1 (some centres not stated)	-2.8
CCCC#Cc1ccc([C@H]2[C@@H](CO)N3CCCCN(Cc4cncnc4)C[C@H]23)cc1	-1.8
COc1cccc(-c2ccc([C@H]3[C@H]4CN(C(=O)c5ccc(F)cc5)CCCCN4[C@H]3CO)cc2)c1	1.4
COc1cccc(NC(=O)C[C@H]2CC[C@H]3[C@H](COc4ccc(NC(=O)C5CC5)cc4C(=O)N3C)O2)c1	-1.2
COc1cccc(-c2ccccc2[C@H]2[C@@H](C#N)N(C(=O)Cc3ccccc3)[C@H]2CO)c1	0.95
SMILES	IDE exosite FP
COc1cccc(-c2ccc([C@H]3[C@H](CO)N4CCCCN(C(=O)c5ccc6c(c5)OCO6)C[C@@H]34)cc2)c1	0.9
COCC#Cc1ccc([C@@H]2[C@H]3CN(S(=O)(=O)c4ccccc4F)CCCCN3[C@H]2CO)cc1	0.65
O=C(C1CCC1)N1CC(=O)N2[C@H](CO)[C@@H](c3ccc(C#CCc4ccccc4)cc3)[C@H]2C1	2.2
C[C@@H]1CN([C@@H](C)CO)C(=O)c2cc(NC(=O)C3CC3)ccc2O[C@@H]1CN(C)S(=O)(=O)c1ccccc1	0.11
CS(=O)(=O)N1[C@H](C#N)[C@@H](c2ccc(C#CC3CC3)cc2)[C@H]1CO	1.6
O=C(C1CCCC1)N1CC(=O)N2[C@H](CO)[C@@H](c3ccc(C#CC4CCCC4)cc3)[C@@H]2C1	0.25
COc1ccccc1-c1ccc([C@@H]2[C@@H](CO)N(C(=O)C3CCOCC3)[C@H]2C#N)cc1	-11*
C[C@@H]1CN([C@@H](C)CO)C(=O)c2cc(-c3ccc(C#N)cc3)cnc2O[C@H]1CN(C)Cc1cccnc1	0.5
COc1cccc(-c2ccc([C@@H]3[C@@H](CO)N4C(=O)CN(C(=O)C5CCOCC5)C[C@@H]34)cc2)c1	-5.8*
COc1ccccc1C#Cc1ccc([C@H]2[C@@H](CO)N(C(=O)C3CCCCC3)[C@H]2C#N)cc1	-5.1*
C[C@H](CO)N1C[C@H](C)[C@@H](CN(C)S(C)(=O)=O)OCCCC[C@H](C)Oc2ccc(NC(=O)NC3CCCCC3)cc2C1=O	-0.078
CCNC(=O)[C@@H]1[C@@H](CO)[C@@H]2Cn3c(ccc(-c4cncnc4)c3=O)[C@@H]2N1C(=O)NC1CCCC1	-0.81
CN1CCCCN2[C@@H](CO)[C@@H](c3ccc(/C=C/c4ccccc4)cc3)[C@@H]2C1	-6.8*
CO[C@@H]1CN(C)C(=O)c2cc(NC(=O)NC(C)C)ccc2OC[C@@H](C)N(C(=O)CN(C)C)C[C@@H]1C	0.29
C[C@@H]1CN([C@H](C)CO)C(=O)c2ccccc2-c2ccccc2CO[C@@H]1CN(C)S(=O)(=O)c1cccs1	-1.4
O=C(C1CCCCC1)N1CC(=O)N2[C@H](CO)[C@@H](c3ccc(-c4ccccc4F)cc3)[C@H]2C1	-0.66
COc1cccc(-c2ccc([C@H]3[C@@H](CO)N4C(=O)CN(C(=O)C5CCOCC5)C[C@H]34)cc2)c1	-8.7*
O=S(=O)(c1cccs1)N1CCCCN2[C@@H](CO)[C@@H](c3ccc(/C=C/c4ccccc4)cc3)[C@@H]2C1	-3.2*
O=C(c1cnccn1)N1CC(=O)N2[C@H](CO)[C@H](c3ccc(-c4ccc(F)cc4)cc3)[C@@H]2C1	3.5
N#C[C@H]1[C@@H](c2ccccc2C2=CCCCC2)[C@H](CO)N1C(=O)Cc1ccncc1	0.41
COc1ccc2c3c([nH]c2c1)[C@H](CO)N(C(C)=O)CC31CCN(C(C)=O)CC1	-0.41
COc1ccc(-c2ccc([C@@H]3[C@@H](CO)N(C(=O)NC(C)C)[C@H]3C#N)cc2)cc1	0.16
C[C@@H]1CN([C@@H](C)CO)C(=O)c2ccccc2-c2ccccc2CO[C@H]1CN(C)C(=O)[C@H]1CCCN1C	0.4
Cc1ccccc1S(=O)(=O)N1CC(=O)N2[C@H](CO)[C@@H](c3ccc(C#CCN(C)C)cc3)[C@@H]2C1	4
O=C(c1ccncc1)N1CC(=O)N2[C@H](C1)[C@@H](c1ccc(-c3cccnc3)cc1)[C@@H]2CO	-3.2*
SMILES	IDE exosite FP
COc1ccc(NC(=O)N2CCCCN3[C@H](CO)[C@H](c4ccc(-c5ccccc5C)cc4)[C@@H]3C2)cc1	-0.82
Cc1ccccc1-c1ccc([C@H]2[C@H](CO)N3C(=O)CN(C(=O)c4ccncc4)C[C@@H]23)cc1	-7.4*
O=C(C[C@@H]1CC[C@@H]2NC[C@H](O)COC[C@H]2O1)NCCN1CCCCC1	-0.24
O=C(Nc1cc(F)ccc1F)N1CC(=O)N2[C@H](C1)[C@@H](c1ccc(-c3cccnc3)cc1)[C@@H]2CO	-8.2*
COc1cccc(C#Cc2ccc([C@@H]3[C@H](CO)N4C(=O)CN(C(=O)c5ccccc5)C[C@@H]34)cc2)c1	-1.8
COc1cccc(CN2[C@@H]3CNC[C@H]2C3c2ccc(-c3ccncc3)cc2)c1 (some centres not stated)	5.3
O=C1CN(S(=O)(=O)Cc2ccccc2)C[C@H]2[C@H](c3ccc(C#Cc4cccc(F)c4)cc3)[C@@H](CO)N12	3.8
COc1ccc(-c2ccc([C@H]3[C@H](C#N)N(C(=O)NC4CCCCC4)[C@H]3CO)cc2)cc1	4.5

High-throughput results: PubChem BioAssay, Broad Institute
